D2 ag-1: activates the human D2 dopamine receptor | HEK293 T-REx D2 cells, calcium flux agonist mode | activation, % at 2 µM | 340,000 compounds, 0.53% hits | AID 485358;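 active = activation over 3 SD above normal in the single-dose calcium agonist read, cut at about 30% in these data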; also: 0% is about no effect
Target sequence (P14416 whole entry, looked up): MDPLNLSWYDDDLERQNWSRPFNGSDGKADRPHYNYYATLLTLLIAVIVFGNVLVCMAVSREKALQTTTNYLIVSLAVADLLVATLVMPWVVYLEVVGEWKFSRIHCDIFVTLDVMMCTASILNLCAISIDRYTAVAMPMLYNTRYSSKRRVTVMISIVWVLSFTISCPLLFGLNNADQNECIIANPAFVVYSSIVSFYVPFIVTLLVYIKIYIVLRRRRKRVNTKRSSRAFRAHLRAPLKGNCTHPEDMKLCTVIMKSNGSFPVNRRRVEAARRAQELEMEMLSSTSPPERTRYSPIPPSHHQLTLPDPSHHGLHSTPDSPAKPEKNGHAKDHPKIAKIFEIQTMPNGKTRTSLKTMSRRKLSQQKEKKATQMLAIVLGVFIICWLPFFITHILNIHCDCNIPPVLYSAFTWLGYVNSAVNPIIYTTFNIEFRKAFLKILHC
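Tetracycline-induced HEK293 Trex cells with D2 receptor force-coupled to calcium signaling, plated overnight at 30 C and loaded with no-wash calcium dye. Calcium flux read kinetically for 180 s after compound addition; responses flag agonists.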
D2 PAM-1: positively modulates the human D2 dopamine receptor allosterically; P14416; HEK293 T-REx D2, calcium flux, EC20 dopamine potentiation; potentiation, % at 10 µM; 340,000 compounds, 0.34% hits; AID 485347;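 active = potentiation over 3 SD above the plate norm, cut at about 30% in these data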; also: 0% is about no effect
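Potentiation of an EC20 dopamine calcium response measured kinetically over 180 s, after a preceding 180 s compound-only read flagging agonists. Cells: inducible Hek293 Trex D2 line, 4000/well, cultured overnight at 30 C before dye loading.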
D2 PAM-2: human D2 receptor positive allosteric modulation; DiscoveRx D2 beta-arrestin cells, luminescence, 90 min; 100% = 57 uM dopamine signal; potentiation, % (concentration not given with the values); 360,000 compounds, 0.23% hits; in the data active = potentiation above about 50%
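D2 cells co-treated with compound plus 50 nM dopamine (EC20) for 90 min at 37 deg C to detect potentiation. Beta-arrestin recruitment was read as enzyme-fragment luminescence after 1 h at ambient temperature. Full response was set by 57 uM dopamine.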
D2 antag: D2 dopamine receptor (human) antagonism | HEK293 TREx D2 cells, calcium flux, dopamine EC80 | inhibition, % at 10 µM | 340,000 compounds, 2% hits | AID 485344; in the data active = inhibition above about 30%; inactive = below that, where a call was filed; also: 0% is about no effect
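Calcium flux kinetic readout in an inducible HEK293 TREx D2 line plated overnight at 30 C. After 180 s compound exposure, an EC80 dopamine challenge follows with another 180 s kinetic read to detect antagonism.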
D2 ag-2: human D2 receptor agonism in beta-arrestin assay | P14416 | DiscoveRx PathHunter D2 beta-arrestin, luminescence, 90 min; 100% = 57 uM dopamine signal | activation, % (concentration not given with the values) | 360,000 compounds, 0.084% hits | AID 624465; in the data active = activation above about 40%
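DiscoveRx PathHunter D2 beta-arrestin cells (2,100/well) attached overnight, then compound-stimulated 90 min at 37 C in HBSS/10 mM HEPES/0.1% Tween-20 buffer; beta-galactosidase complementation read by luminescence after 1 h at ambient temperature. Dopamine 57 uM final (EC100) as control.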
B2AR arrestin: agonists driving beta-arrestin recruitment to human beta2-adrenergic receptor. P07550. beta-arrestin recruitment to beta2AR, cell-based reporter. Potency, µM (series often up to 46.1 µM), for the others: top-dose activation, hits mostly activators. 330,000 compounds, 0.02% hits. AID 492947; active = well fitted activation curve with a large enough effect;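 also: potency is read from the fitted curve at half-maximal effect; 0% = DMSO controls and full agonism = EC100 isoproterenol or metaproterenol; nearly all actives have a fitted effect of over 65% in size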
* hit, by the source's call; ? = inconclusive; nt = no result given. Sampled rows, rich in hits. Any-hit rate of the full collection: about 2.4%.

SMILES	D2 ag-1	D2 PAM-1	D2 PAM-2	D2 antag	D2 ag-2	B2AR arrestin
CC(C)(C)C(=O)C(CO)(Oc1ccc(Cl)cc1)n1cncn1 (centres undefined)	0	-10	-7	8	-3	0%
O=C(CN1CCCC1)N1c2ccccc2Sc2ccc(Cl)cc21	0	-6	-6	10	4	0%
CCOc1ccccc1/C=N/NC(=O)C[n+]1ccccc1	-1	-16	-19	33*	-5	0%
Cc1sc2nc(CSc3ccccc3)nc(N3CCN(C)CC3)c2c1C	1	-37	-32	90*	-3	-1%
CCOC(=O)CCNC(=O)N1CCCC(C(=O)c2cccc(Cl)c2)C1 (centres undefined)	0	-2	-6	-7	6	0%
OCCNCCOCCOc1ccccc1-c1ccccc1	28	-24	-35	33*	-4	0%
Cn1nc(C(=O)Nc2ccc(Br)cc2)cc1C(=O)Nc1ccc(Br)cc1	0	4	-12	38*	-5	-1%
Cc1cc2nc(-c3cccc(Br)c3)c(Cc3ccccc3)n2c(C)c1Br	nt	nt	-9	nt	-5	nt
O=C(O)C1CSC(c2ccc3c(c2)OCO3)N1 (centres undefined)	nt	15	3	nt	1	0%
COC(=O)c1ccc(NC(=S)NCCC2=CCCCC2)cc1	0	-16	-19	55*	-1	0%
Cc1ccc(C(=O)NNC2=Nc3cccc4cccc2c34)cc1	0	-25	-25	71*	-3	0%
O=C(CSc1nc2nc[nH]c2c(=O)[nH]1)NC1CCCCC1	1	-6	-10	48*	-3	0%
O=C1C=C(c2ccc3ncccc3c2)C[C@@H](c2ccc(Cl)cc2)C1	1	17	-3	-8	-2	0%
COc1cc(OC)cc(N(C(=O)c2snc(C(N)=O)c2N)C(C(=O)NCC2CCCO2)c2ccc(C)o2)c1 (centres undefined)	0	35*	nt	11	nt	3%
Cc1cc(F)c(F)c(C(=O)N2CCCCC2C)c1Cl (centres undefined)	0	1	-6	-31	-1	0%
COc1ccccc1NC(=O)Cc1noc(CSc2cc(C)c3ccccc3n2)n1	1	-1	-11	6	-5	0%
CSCSC1=C(C#N)C(c2ccc(Cl)cc2)C(C(C)=O)=C(C)N1 (centres undefined)	2	-4	nt	32*	nt	0%
O=C(Nc1ccccc1N1CCN(c2ccccc2)CC1)C12CC3CC(CC(C3)C1)C2	0	32*	7	1	1	0%
COc1ccc(NC(=S)NCCCn2ccnc2)cc1	nt	nt	14	nt	1	nt
NC(=O)C1CCN(c2cc(Cl)ccc2[N+](=O)[O-])CC1	-2	4	8	15	-4	1%
CC(C)(C)NC(=O)C1CCC(CNS(=O)(=O)c2cccc3nsnc23)CC1 (centres undefined)	1	-9	-11	2	7	0%
NC(=O)N/N=C/C=C/c1ccc(F)cc1	1	9	0	-3	-3	0%
O=C(Nc1nccs1)c1cccc(N2C(=O)c3cccc4c([N+](=O)[O-])ccc(c34)C2=O)c1	6	6	75*	-1	14	0%
O=c1c(Cc2ccc(F)cc2)c(O)ccn1Cc1ccc(F)cc1	-1	2	-12	4	2	0%
O=C(c1ccc(N2C(=O)CCC2=O)cc1)N1CCOCC1	0	-4	2	53*	-1	0%
SMILES	D2 ag-1	D2 PAM-1	D2 PAM-2	D2 antag	D2 ag-2	B2AR arrestin
CCC(=O)NC1=C(NC(C)c2ccccc2)C(=O)c2ccccc2C1=O (centres undefined)	0	3	?	-15	6	0%
Cc1ccc(C(=O)NCc2ccccc2CN2CCCC2)cc1S(=O)(=O)N1CCOCC1	0	-28	-31	51*	-1	0%
COc1ccc(S(=O)(=O)/C(C#N)=C/Nc2cccc(F)c2)cc1	0	1	4	-5	-1	-2%
CN(CCCOc1ccccc1Br)Cc1ccccc1	0	-22	-29	39*	-4	-1%
COc1ccc(C(=O)NCc2ccco2)cc1S(=O)(=O)N1CCOCC1	0	-7	-3	10	-2	-1%
CN(C)CCCN1c2ccccc2Sc2ccc(Cl)cc21	1	-28	-30	86*	0	-4%
CN1CCC(Oc2ccccc2Sc2ccccc2)CC1	1	-17	-45	32*	-3	-1%
COc1cccc(C(=O)N(c2ccc(OC)cc2OC)C2C=CS(=O)(=O)C2)c1 (centres undefined)	0	-6	-7	30*	-2	-1%
CCOC(=O)C1(CCOc2ccccc2)CCN(Cc2ccc(O)c(OCC)c2)CC1	0	-14	-26	39*	8	0%
CCOc1ccccc1NC(=O)Cc1csc(COc2cccc(C)c2)n1	-2	17	nt	nt	nt	nt
COc1ccccc1N1CCN(S(=O)(=O)/C=C/c2ccccc2)CC1	1	-1	14	54*	-2	0%
CCOC(=O)N1CCC(NC(=O)CS(=O)(=O)Cc2nc(-c3cccc(OC)c3)oc2C)CC1	0	97*	-6	24	0	-1%
COc1ccc2oc(=N)c(C(=O)NCc3ccccc3)cc2c1	1	-3	-1	-1	-5	-1%
COc1ccc(CNC(=O)CN(C(=O)c2csnn2)c2cccc3c2CCCC3)cc1	0	-4	1	-24	3	0%
N#CCCn1cc(/C=N/N=C2\NC(=O)C(CC(=O)O)S2)c(-c2ccc(F)cc2)n1 (centres undefined)	0	3	-6	35*	-2	-1%
c1ccc(CCCCNCC2COc3ccccc3O2)cc1 (centres undefined)	8	-43	-5	96*	-2	0%
O=C(O)C1CCN(S(=O)(=O)c2ccc3[nH]ccc3c2)CC1	nt	nt	0	nt	-5	nt

High-throughput results as filed in PubChem BioAssay.
